# In the library only some 19% were active in any assay of this set; here they are far more common.
# ASM inhibitor – human S-ASM enzyme inhibition; 340,000 compounds, 0.006% hits; placental ASM, HMU-PC fluorogenic substrate, 60 min; P17405; AID 504937; Potency, µM (doses to about 57.5 µM), inactives show at the highest dose activity change, negative = inhibition, actives largely listed as inhibitors; further: potency means the concentration at half of the fitted maximal effect
# Target sequence (P17405 47-631 limits assumed): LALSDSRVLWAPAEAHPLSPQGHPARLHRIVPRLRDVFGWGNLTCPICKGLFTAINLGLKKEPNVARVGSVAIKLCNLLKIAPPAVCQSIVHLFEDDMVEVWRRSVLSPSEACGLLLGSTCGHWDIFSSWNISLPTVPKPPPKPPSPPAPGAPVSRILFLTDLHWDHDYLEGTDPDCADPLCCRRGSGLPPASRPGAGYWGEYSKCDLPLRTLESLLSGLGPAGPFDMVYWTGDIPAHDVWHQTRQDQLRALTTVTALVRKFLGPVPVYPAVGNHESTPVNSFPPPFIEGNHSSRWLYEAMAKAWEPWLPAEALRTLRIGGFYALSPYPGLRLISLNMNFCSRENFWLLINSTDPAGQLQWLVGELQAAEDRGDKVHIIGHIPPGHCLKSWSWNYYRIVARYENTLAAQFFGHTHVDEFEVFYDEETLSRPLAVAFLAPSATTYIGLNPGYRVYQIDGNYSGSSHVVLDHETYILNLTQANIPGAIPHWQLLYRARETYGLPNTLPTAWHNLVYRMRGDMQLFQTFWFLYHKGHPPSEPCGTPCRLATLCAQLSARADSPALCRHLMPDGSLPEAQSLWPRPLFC
#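 HMU-PC0 cleavage (9 uM final) by human placental ASM, 60 min at 37 °C following 10 min compound exposure at RT; stopped at pH 10, fluorescence Ex 386/Em 447 nm.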
# HepG2 viability – HepG2 cytotoxicity, counter-screen for TGF-b inhibitors; AID 588856; HepG2 CAGA-GFP viability, ATP luminescence, 18 h; 410,000 compounds, 0.76% hits; Potency, µM (top dose mostly 46.1 µM), without a hit: top-dose activity change, negative = cytotoxicity, most hits filed as cytotoxic; further: potency means the concentration at half of the fitted maximal effect
#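 HepG2 CAGA-GFP cells (1000/well, DMEM with 1% FBS) received compound, then TGF-beta at 500 pg/mL final, and were incubated 18 hours at 37 degrees C. Viability was read by CellTiter-Glo luminescence. Media-only wells were set as complete cell-killing and DMSO as no toxicity.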
# IL-1B inflam inh – blocks inflammasome-driven IL-1 beta release; THP-1 LPS/ATP IL-1B secretion, AlphaLISA, 16 h; stronger effect = lower value; activity change, % at 57.5 µM; 360,000 compounds, 4.7% hits; in the data active means activity change below about -50%; inconclusive means mostly about -30% to -49%; further: on the % scale 0 is the no-effect control and ±100 the full control effect
#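 Secreted IL-1B measured by AlphaLISA bead assay after 16 h compound exposure of THP-1 cells; compounds (final up to 57.5 uM) added 1 h before LPS (250 ng/mL) and ATP (1.25 mM) stimulation; lower signal means less secretion.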
# TGFb SMAD3 inh – inhibitors of TGF-b signaling; AID 588855; HepG2 CAGA-GFP TGF-b/SMAD3 reporter, GFP fluorescence, 18 h; TGF-beta stimulated, 500 pg/mL final; Potency, µM (highest dose often 46.1 µM), without a hit: at the top dose activity, negative = inhibition, actives largely listed as inhibitors; 410,000 compounds, 1.2% hits; further: potency means the concentration at half of the fitted maximal effect; on the % scale 0 is the no-effect control and ±100 the full control effect; nearly all actives have a fitted effect of over 65% in size
#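 Read-out: total well GFP (ex488/em500-530) summed from mean per-cell fluorescence. Cells: HEPG2 CAGA-GFP, 1% FBS DMEM, 18 h at 37 degrees C with 500 pg/mL final TGF-beta. Unstimulated wells served as the full-inhibition control; stimulated DMSO wells = 0%.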
# DT40 TDP1 CPT – DT40-hTDP1 cell growth loss with CPT | AID 686979 | chicken DT40 Tdp1-/-;hTDP1 cells + 20 nM CPT, ATP luminescence, 48 h | 420,000 compounds, 12% hits | Potency, µM (highest dose often 46.2 µM), inactives show at the top dose activity change, negative = growth inhibition, hits mostly inhibitors; further: potency means the concentration at half of the fitted maximal effect; on the % scale 0 is the no-effect control and ±100 the full control effect; nearly all actives have a fitted effect of over 55% in size
#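 Chicken DT40 Tdp1-/- cells complemented with human TDP1, 400 cells/well, exposed to compounds plus 20 nM camptothecin for at least 48 h at 37 C; viability read as ATP content by CellTiter-Glo luminescence.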
# DT40 TDP1 no CPT – qHTS for Inhibitors of human tyrosyl-DNA phosphodiesterase 1 (TDP1): qHTS in cells in absence of CPT. DT40 Tdp1-/- hTDP1 cells, no CPT, ATP luminescence, 48 h. Potency, µM (highest dose often 46.2 µM), for the others: at the top dose activity change, negative = growth inhibition, usual class: inhibitors. 420,000 compounds, 15% hits; further: potency means the concentration at half of the fitted maximal effect; on the % scale 0 is the no-effect control and ±100 the full control effect; nearly all actives have a fitted effect of over 55% in size
#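 Chicken DT40 Tdp1-/- cells complemented with human TDP1, screened without camptothecin (DMSO vehicle only), 400 cells/well. Compounds pin-transferred, cells incubated at 37 °C for at least 48 hr. Growth read as ATP-dependent luminescence (CellTiter-Glo, 30 min at RT).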
# Starred values were filed as active, the others as inactive; i = inactive; ? = inconclusive; / = not tested or not shown; ! = repeats disagree; [ ] = another dose, or the depositor's remark. Unless noted, the call rests on the fitted dose curve; in most records, active means well fitted curve in the direction sought with a large enough effect; inconclusive means small, poorly fitted or top-dose-only effect, or another doubt; inactive means no such curve, though single readings can be large; an effect the other way counts as inactive or inconclusive.
SMILES,ASM inhibitor,HepG2 viability,IL-1B inflam inh,TGFb SMAD3 inh,DT40 TDP1 CPT,DT40 TDP1 no CPT
O=C(C1=C(O)C(=O)N(c2nc3ccc(Cl)cc3s2)C1c1ccco1)c1ccco1 (stereo unspecified),16%,-2%,63,-25%,?,2.3µM*
O=C1CC(=O)Nc2cc(S(=O)(=O)Nc3cccc(Br)c3)ccc2N1,/,-1%,/,12%,-20%,-6%
COC(=O)Cn1c(=N)n(CCN2CCCCC2)c2ccccc21,3%,1%,-19,-5%,3%,2%
Cc1nc(NC(=O)c2ccccc2)sc1Cc1ccc2c(c1)OCO2,-4%,-20%,-13,-29%,?,?
COc1cccc(/C=C/c2ccnc3ccccc23)c1OC,/,-26%,/,?,?,11µM*
CN(CC(=O)Nc1cc(S(=O)(=O)N2CCCC2)ccc1Cl)Cc1ccc2c(c1)OCO2,2%,-26%,?,-21%,-97%,?
CC(=O)c1c(C)[nH]c(C(=O)OCc2ccc([N+](=O)[O-])cc2)c1C,-3%,-10%,20,-10%,?,?
CCCCN(CC)CCNC(=O)Cn1cnc2sc(C)c(S(=O)(=O)N3CCN(c4ccccc4OC)CC3)c2c1=O,/,-1%,/,?,?,?
COc1cc(S(=O)(=O)NCc2ccc3c(c2)OCO3)ccc1F,2%,-7%,-1,-3%,-19%,-6%
CN(C)c1cccc(NC(=O)C2Cc3c(-c4ccccc4Oc4ccccc4)ccnc3O2)c1 (stereo unspecified),/,-32%,-27,-19%,?,?
O=C(CN1C(=O)c2cccc3cccc1c23)N1CCN(Cc2ccc3c(c2)OCO3)CC1,46%,7%,-16,?,?,21µM*
O=C(CCS(=O)(=O)Cc1ccccc1)N1CCc2ccccc2C1,1%,0%,54,7%,?,-12%
Cc1cc(C(C)(C)CC(C)(C)C)ccc1OCCOCC[N+](C)(C)Cc1ccccc1,?,20µM*,23,?,3.7µM*,4.1µM*
O=C(CSc1nc2ccc([N+](=O)[O-])cc2[nH]1)NC1CCCCCC1,-6%,-18%,-84*,?,-15%,?
COc1cccc2c(=O)c(SC(F)(F)C(F)C(F)(F)F)c(C)[nH]c12 (stereo unspecified),-4%,-13%,14,-6%,?,18µM*
CS(=O)(=O)N(CC(=O)Nc1cccc([N+](=O)[O-])c1)c1cccc(F)c1,-4%,-26%,?,-29%,-18%,-7%
CC(=O)Nc1ccc(NC(=O)C(C)OC(=O)[C@@H]2CCCN2C(=O)c2cccs2)cc1 (stereo partly specified),4%,-3%,-1,-20%,-9%,-19%
O=C(Nc1cccc(-n2cccn2)c1)C1CCCN(Cc2ccc(C#CCCO)cc2)C1 (stereo unspecified),-3%,0%,i,-3%,?,21µM*
Cc1cc(C)n(-c2ccc(C(=O)OCC(=O)Nc3ccc(S(=O)(=O)N4CCCCC4)cc3)cc2)n1,-7%,3%,-12,16%,23µM*,?
Cc1ccc(CNC(=O)CN(C)S(=O)(=O)c2ccc(F)cc2)cc1,-2%,-5%,-12,-8%,-12%,-20%
CC(=O)c1cccc(-c2ccnc3c2CC(C(=O)NCc2ccc(F)c(F)c2)O3)c1 (stereo unspecified),/,-7%,61,-7%,4.1µM*,4.1µM*
COc1cc2nc(N(CCCN(C)C)C(=O)c3ccc(C(=O)c4ccccc4)cc3)sc2cc1OC,-2%,16µM*,-105*,?,?,?
O=C(Nc1cccc(Br)c1)c1cc(=O)c2ccccc2o1,8%,-4%,8,3%,?,?
CCCOc1ccc(C2c3c(-c4ccccc4O)n[nH]c3C(=O)N2CCCOCC)cc1OCC (stereo unspecified),/,-41%,/,?,23µM*,?
O=C(Nc1ccccc1)C1CC2CCC1C2 (stereo unspecified),-3%,-1%,9,19%,12%,15%
SMILES,ASM inhibitor,HepG2 viability,IL-1B inflam inh,TGFb SMAD3 inh,DT40 TDP1 CPT,DT40 TDP1 no CPT
O=c1c2ccccc2c(C=Nc2cccc(O)c2)c(O)n1-c1ccc2c(c1)OCO2,26%,-79%,?,?,6.5µM*,12µM*
CC1CCc2nc(NC(=O)Nc3ccc4c(c3)OCO4)sc2C1 (stereo unspecified),0%,5%,-75*,-7%,?,?
CN(C)c1ccc(-c2ccnc3c2CC(C)(C(=O)Nc2ccc(F)c(Cl)c2)O3)cc1 (stereo unspecified),/,-21%,23,?,?,?
CCS(=O)(=O)Nc1cc(C(=O)N2CCC[C@H]2CO)c2c(c1)nc(-c1ccccc1)n2C,/,/,/,/,13%[9.04 µM],-5%
CCc1ccc(CN2CCC(n3nccc3NC(=O)c3ccccc3C)CC2)cc1,-2%,-22%,-19,?,21µM*,?
CCC(=O)Nc1ccc(C(=O)CSc2nnc(-c3ccc(NS(=O)(=O)CC)cc3)o2)cc1OC,2%,10%,3,6%,1.6µM*,1.2µM*
O=C(NC1=NCCS1)c1cc(-c2ccc(F)cc2)nc2ccccc12,-1%,5%,-73*,2%,?,?
CC1(C)OCC(N)(CO)CO1,/,3%,11,0%,0%,-18%
COc1ccc(S(=O)(=O)NCC(c2ccco2)S(=O)(=O)c2cccs2)cc1F (stereo unspecified),/,-11%,/,?,?,?
CCOC(=O)c1c(NC(C)=O)sc2c(O)c(CN3CCN(CC)CC3)ccc12,-1%,11µM*,-63*,?,?,-17%
COc1ccc(-c2cc(C(=O)Nc3c(C)nn(Cc4ccccc4C)c3C)no2)cc1,/,1%,/,4%,-2%,-30%
Cc1ccc(CNC(=O)Cc2ccc(-n3cccc3)cc2)cc1,1%,-4%,-13,-22%,1.3µM*,0.82µM*
COc1cc(C(=O)NNC(=O)c2cccc(Cl)c2)ccc1OCC(=O)N1CCOCC1,2%,8%,-21,8%,-18%,-14%
Cc1ccc(S(=O)(=O)n2nc(-c3ccccc3)nc2NCc2ccc(Cl)cc2)cc1,/,-1%,/,4%,?,?

# Compound activity from PubChem BioAssay.
